Shown are actives, neighbours in structure and some others; about 3.6% of the full set was active somewhere.
Nrf2 ARE act: activates Nrf2 signaling | AREc32 ARE-luciferase reporter (MCF7-derived line), luminescence, 24 h | Potency, µM (titrated, usually from 46.1 µM), usual class: activators | 0.31% of 410,000 active | AID 624171; note: nearly all actives have a fitted effect of over 65% in size
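AREc32 cells carrying an ARE-driven firefly luciferase, 1000 cells/well in OPTI-MEM with 5% FBS, dosed after overnight attachment and incubated 24 hr at 37 deg C. Steady-Glo luminescence read after 30 min at RT.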
TGFb inhibitor: inhibitors of TGF-b signaling | HepG2 CAGA-GFP TGF-b/SMAD3 reporter, GFP fluorescence, 18 h; TGF-beta stimulated, 500 pg/mL final | Potency, µM (series often up to 46.1 µM), hits mostly inhibitors | 1.2% of 410,000 active; note: nearly all actives have a fitted effect of over 65% in size
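Inhibition was scored as loss of TGF-beta-induced (500 pg/mL final, 18 hours, 37 degrees C) GFP in HEPG2 cells carrying a CAGA-GFP reporter, in DMEM with 1% FBS. Well GFP was summed per cell; Activity was normalised to unstimulated and stimulated DMSO wells, then concentration-response fitting.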
A549 viability: A549 cytotoxicity, counter-screen for Nrf2 inhibitors; A549 ARE-Fluc cells, CellTiter-Fluor viability, 18-24 h; Potency, µM (top dose mostly 46 µM), usual class: inhibitors; 0.16% of 390,000 active; AID 504648
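A549 ARE_Fluc cells in 5% FBS OPTI-MEM were exposed to compounds in concentration-response for 18-24 h at 37 deg C. Viability was read by CellTiter-Fluor fluorescence (Ex 405/Em 525) after 30 min, before the luciferase read.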
HepG2 viability: counter-screen for TGF-b inhibitors: cytotoxicity in HepG2 cells | 0.76% of 410,000 active | HepG2 CAGA-GFP viability, ATP luminescence, 18 h | AID 588856 | Potency, µM (highest dose often 46.1 µM), usual class: cytotoxic
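CellTiter-Glo luminescence gave cytotoxicity after 18 hours at 37 degrees C. The cells were HepG2 CAGA-GFP in 1% FBS DMEM, stimulated with 500 pg/mL TGF-beta after compound addition. %Activity was normalised to no-cell wells (complete cell-killing) and DMSO (no toxicity), and curves were fitted and classified.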
Nrf2 block: Nrf2 pathway inhibition | 2.1% of 360,000 active | Potency, µM (series often up to 46 µM), usual class: inhibitors | A549 ARE-Fluc reporter, luciferase luminescence, 18-24 h; note: nearly all actives have a fitted effect of over 60% in size
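Nrf2 function is reported as luminescence of an ARE-controlled luciferase in A549 cells. Compounds were tested at several concentrations, and a CellTiter-Fluor read on the same wells flagged cytotoxicity.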
Hits are given with their value; . = inactive; ? = inconclusive; / = no result given. Calls come from the whole dose curve; as a rule, active = well fitted curve in the direction sought with a large enough effect; inconclusive = small, poorly fitted or top-dose-only effect, or another doubt; inactive = no such curve, though single readings can be large; an effect the other way counts as inactive or inconclusive.

SMILES	Nrf2 ARE act	TGFb inhibitor	A549 viability	HepG2 viability	Nrf2 block
COc1cc(C2NC(=O)NC(c3ccccc3)=C2C(C)=O)c(Br)c(Br)c1O (stereo unspecified)	.	?	.	.	.
Cc1cc(C(=O)NNC(=O)c2ccc(F)cc2)c(C)s1	?	.	.	.	?
Cc1cccc2c1-c1sc(C(=O)NCCCN3CCC(C)CC3)cc1CO2	.	?	.	.	.
COc1ccc(CC(=O)Nc2nc(C)cs2)cc1	.	.	.	.	.
CCOC(=O)C1=CC[C@@H](c2ccccc2)N(S(=O)(=O)c2ccc(C)cc2)[C@H]1C	.	?	/	22µM	/
Cc1ccc(N(CC(=O)NCCSCc2ccco2)S(C)(=O)=O)cc1	.	.	.	.	.
COc1ccccc1CC(=O)Nc1ccc2c(C)cc(=O)oc2c1	.	.	?	.	.
N#Cc1ccccc1NC(=O)c1ccccc1OCC(=O)NCc1ccco1	11µM	.	.	.	.
O=C(Cn1cc(COc2c(Br)cc(F)cc2Br)nn1)c1ccc(O)cc1	.	?	.	.	.
O=[N+]([O-])c1ccc(CSc2nnc(Cc3ccccc3)o2)cc1	.	.	.	.	.
O=Nc1c(O)n(Cc2ccc(Cl)c(Cl)c2)c2ccccc12	.	.	.	13µM	.
O=c1c2ccccc2nc2n1CCO2	.	.	.	.	.
CCC(C(=O)NCc1cccc(Br)c1)n1nc(C)c2c(C)n(-c3ccccc3)nc2c1=O (stereo unspecified)	.	.	.	.	?
CCC(C(=O)NCc1cccc(C)c1)n1nc(C)c2c(C)n(-c3ccccc3)nc2c1=O (stereo unspecified)	.	?	.	.	21µM
Cc1ccc(C(=O)c2cc([N+](=O)[O-])ccc2N2CCCCC2)cc1	.	?	16µM	.	?
O=C(OCC1OC(n2cnc3c(N(C(=O)c4ccccc4)C(=O)c4ccccc4)ncnc32)C(O)C1F)c1ccccc1 (stereo unspecified)	.	?	?	.	16µM
COc1ccc(N2CCN(Cc3nc4ccsc4c(=O)[nH]3)CC2)cc1	.	.	.	.	.
Cc1ccc(Nc2c([N+](=O)[O-])ccc3nonc23)c(C)c1	.	.	.	.	.
Cc1cccnc1NC(=O)c1ccc([N+](=O)[O-])o1	22µM	?	.	.	?
CCOc1ccc2nc(N3CCCC(C(=O)NCCc4ccc(OC)cc4OC)C3)sc2c1 (stereo unspecified)	.	17.8µM	.	.	?
O=C1CC(O)(C(F)(F)F)Oc2c1ccc1ccccc21 (stereo unspecified)	.	15.8µM	?	10µM	.
Cc1ccc(S(=O)(=O)N2[C@@H](c3ccc(C(C)(C)C)cc3)C(C(=O)O)=CC[C@H]2c2ccc(Cl)cc2)cc1	.	?	.	.	18µM
CCCCNc1cc(NC2CCCCC2)c2c3c(onc13)-c1ccccc1C2=O	.	.	.	.	.
CC(C)(C)c1ccc(C(=O)Nc2ccc(CN3CCS(=O)(=O)CC3)cc2)cc1	.	.	.	.	7.3µM
Cc1cn([C@H]2C[C@H](O)[C@@H](/C=C/C(=O)NCc3ccc(N(C)C)cc3)O2)c(=O)[nH]c1=O	.	.	/	.	/
SMILES	Nrf2 ARE act	TGFb inhibitor	A549 viability	HepG2 viability	Nrf2 block
Cc1cccc(NC(=S)NCC(C)CSc2ccc(Cl)cc2)c1 (stereo unspecified)	.	13µM	.	14µM	?
O=C(NCCc1ccc(Cl)cc1)c1ccc(CS(=O)Cc2cccc(Cl)c2)o1 (stereo unspecified)	.	8.91µM	?	.	?
Cc1ccc(OC(C)C(=O)N2CCN(CCc3ccncc3)CC2)cc1C (stereo unspecified)	.	.	.	.	.
CC(C)(C)OC(=O)N1CCC(c2c(C(=O)N3CCN(C4CCCCC4)CC3)cnn2-c2ccccc2)CC1	.	.	.	.	.
O=C(N/N=C/c1cccn1-c1ccc([N+](=O)[O-])cc1)c1cccnc1	.	?	?	.	18.4µM
c1ccc(OCCn2cnc3ccccc32)cc1	.	?	.	.	.
CCOc1cccc(C(=O)Nc2cc(C)c(O)c(-c3nc4ncccc4o3)c2)c1	.	.	.	.	.
COc1ccc(N2CCN(C(=O)CCNC(=O)Cn3ccc4ccccc4c3=O)CC2)cc1	.	.	.	.	.
CC(=O)OCCNc1cc(N2CCN(C)CC2)c2noc3c2c1C(=O)c1ccccc1-3	.	.	.	.	.
CCOC(=O)c1ccc(NC(=O)CCc2nc(-c3ccccc3Cl)no2)cc1	.	.	.	.	16µM
Cc1cc(C)cc(OCC(=O)N2N=C(C(F)(F)F)CC2(O)C(C)(C)C)c1 (stereo unspecified)	.	?	.	18µM	.
CC[n+]1ccc(/C=C/c2ccc(N(C)C)cc2)c2ccccc21	.	6.31µM	9.2µM	.	3.66µM
COc1ccc(/C=C/C(=O)c2cc(F)ccc2OC(=O)c2ccccc2OC)cc1OC	.	11.2µM	?	.	.
CCN(CC)S(=O)(=O)c1ccc2c(c1)N(CC(=O)N1CCN(c3cc(Cl)ccc3C)CC1)C(=O)CO2	.	.	.	.	/
COc1ccc(S[C@@H](CCN2CC[C@H](C)CCC2=O)c2ccccc2)cc1	.	15.8µM	.	.	?
CCCCC(=O)Nc1nc(C)c(-c2csc(Nc3cc(Cl)ccc3OC)n2)s1	.	.	.	.	.
COC(=O)/C(=C\c1ccc([N+](=O)[O-])o1)NC(=O)c1ccccc1	.	11.2µM	.	12.6µM	?
Nc1cc2nsnc2cc1Br	.	11.2µM	.	.	.
CCOC(=O)CC1C(=O)NCCN1S(=O)(=O)c1ccc(OC)cc1 (stereo unspecified)	.	.	.	.	.
O=C(O)CC1(CC(=O)NCc2ccc(C(F)(F)F)cc2)CCCCC1	.	.	.	.	?
Cc1cccc(-c2nc(SCC(=O)Nc3ccc4c(c3)OCO4)c(-c3ccccc3)[nH]2)c1	.	13µM	?	.	?
CCC(=O)NC(c1ccc([N+](=O)[O-])cc1)c1c(O)ccc2ccccc12 (stereo unspecified)	.	.	?	.	16µM
COc1ccc(NC(=O)c2ccco2)c([N+](=O)[O-])c1	.	.	.	.	.
CC1CCN(S(=O)(=O)c2ccc(NC(=O)c3cccs3)cc2)CC1	.	.	.	.	?
S=C(NCC1CCCO1)N1CCN(c2nc(-c3ccccc3)cs2)CC1 (stereo unspecified)	.	?	.	.	13µM
SMILES	Nrf2 ARE act	TGFb inhibitor	A549 viability	HepG2 viability	Nrf2 block
Cc1ccc(C(c2ccccc2)c2c(C)[nH]c3ccccc23)s1 (stereo unspecified)	.	14µM	.	.	?
O=C1NC[C@H](c2ccccc2)OC(=O)[C@H](Cc2ccc(F)cc2)CC/C=C/C[C@H]1CC(=O)N(CCO)Cc1ccccc1	.	?	/	/	?
CC(C)C[C@H]1CN([C@@H](CC(C)C)CN2CCCC2CN2C(=S)NC[C@@H]2Cc2ccccc2)C(=S)N1CCc1ccccc1 (stereo partly specified)	.	/	/	/	/
CCOCCCNC(=O)c1ccc(-n2c(-c3ccccc3)cc3c2CCCC3)cc1	11.2µM	.	.	.	?
COc1ccc(CCNC(=O)c2cc(-c3cc(Cl)cc(Cl)c3)oc2C)cc1	.	.	.	.	/
CC(Cc1cccs1)NC(=S)Nc1ccc(Cl)cc1 (stereo unspecified)	.	?	.	.	18.4µM
COc1ccc(/C=C/C(=O)c2cc(F)ccc2OC(=O)c2ccc(OC)c(OC)c2)cc1OC	?	.	.	.	.
CCc1csc(CCNC(=O)C2CCC(=O)N(CCOC)C2)n1 (stereo unspecified)	.	.	.	.	.

Bioassay records: PubChem, National Center for Advancing Translational Sciences (NCATS)
